Measurements from PubChem BioAssay (NCATS).
Records with an inconclusive call do not appear. Calls of active or inactive are those of the source. Calls come from the whole dose curve; as a rule, active = well fitted curve in the direction sought with a large enough effect; inconclusive = small, poorly fitted or top-dose-only effect, or another doubt; inactive = no such curve, though single readings can be large; an effect the other way counts as inactive or inconclusive.

How the values were obtained:
[1] = qHTS for H2AX Agonists against the NCATS CANVASS Library (AID 1347378); conditions: CHO-K1 H2AX phosphorylation, HTRF TR-FRET, 3 h; series mostly up to 76.9 µM
Outline: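 Phospho-H2AX (S139) in CHO-K1 lysates measured by HTRF, reported as 665/615 nm emission ratio after 24 hr antibody incubation at room temperature. Cells were first treated with a compound series for 3 hr at 37C (0.76% DMSO final).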

[2] = qHTS for Inflammasome Signaling Inhibitors: IL-1-beta AlphaLISA screen against the NCATS CANVASS Library (AID 1347379); conditions: THP-1 LPS/ATP, IL-1B AlphaLISA secretion, 16 h; outcome: at 57.5 µM (top of the series); series mostly up to 57.5 µM
Outline: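 THP-1, 1 hr compound pre-incubation, then LPS 250 ng/mL + ATP 1.25 mM (final); 16 hr total with compound; IL-1B AlphaLISA, ex 680/em 615 nm; 11-point qHTS, up to 57.5 uM final.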

[3] = qHTS for Antimalaria activity screened against the NCATS CANVASS Library (AID 1347380); conditions: P. falciparum Dd2 growth, SYBR Green fluorescence, 72 h; series mostly up to 28.7 µM
Text: Natural products and their derivatives continue to be wellsprings of nascent therapeutic potential. However, many laboratories have limited resources for biological evaluation, leaving their previously isolated or synthesized compounds largely or completely untested. To address this issue, the Canvass library of natural products was assembled (https://tripod.nih.gov/canvass), in collaboration with academic and industry researchers, for quantitative high-throughput screening (qHTS) across a diverse set of cell-based and biochemical assays. […] The library was formatted into 1536-well plates and evaluated in 50 qHTS (in an 11-pnt concentration series) bioassays with broad scope of disease-relevant mechanisms. The resulting data set from 50 different assays was then systematically analyzed to identify overall trends and specific natural products with interesting biological activities. […] The proliferation assay assesses the ability of compounds to inhibit the proliferation and/or have cytotoxic effects (72 hr) against the asexual erythrocytic growth of Plasmodium falciparum Dd2, as determined by a SYBRGreen fluorescence assay. […]
Malaria-screen protocol: Assay adopted from Plouffe et al. 2008 PNAS 105: 9059; PMID: 18579783. […] The fluorescence signal was read using the EnVision (PerkinElmer) plate reader (bottom read) using a 485/14 nm excitation and 535/25 nm emission filters.

[4] = Inflammasome Signaling qHTS Counterscreen: IL-1-beta AlphaLISA counterscreen against the NCATS CANVASS Library (AID 1347381); conditions: Purified IL-1beta AlphaLISA signal interference counterscreen; series mostly up to 57.5 µM
Text: (§1) Natural products and their derivatives continue to be wellsprings of nascent therapeutic potential. However, many laboratories have limited resources for biological evaluation, leaving their previously isolated or synthesized compounds largely or completely untested. To address this issue, the Canvass library of natural products was assembled (https://tripod.nih.gov/canvass), in collaboration with academic and industry researchers, for quantitative high-throughput screening (qHTS) across a diverse set of cell-based and biochemical assays. The pure (>85% purity by liquid chromatography/mass spectrometry [LC/MS]) Canvass library of 346 natural products were submitted by 45 academic laboratories and companies around the world. We collected pure natural products to circumvent deconvolution and structure elucidation due to time and resource limitations. The library was formatted into 1536-well plates and evaluated in 50 qHTS (in an 11-pnt concentration series) bioassays with broad scope of disease-relevant mechanisms. The resulting data set from 50 different assays was then systematically analyzed to identify overall trends and specific natural products with interesting biological activities. […]
IL-1-beta-counterscreen qHTS protocol: 1. […] The AlphaLISA signal was read by the EnVision plate reader (PerkinElmer) using a 680 nm excitation and 615 nm emission filters.

[5] = Cytotoxicity qHTS for assessment of Hepg2 cells membrane integrity screened against the NCATS CANVASS Library (AID 1347387); conditions: HepG2 LDH release (CytoTox-ONE) fluorescence, 5 h; series mostly up to 46.1 µM
Outline: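 LDH release read by fluorescence (560 nm ex/590 nm em) after CytoTox-ONE addition and 10 min RT; signal tracks lysed cells. HepG2, 2000 cells/well, plated overnight; compound 5 hr, 37C, 5% CO2, final 0.59 nM - 46 uM, 11 points.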

[6] = qHTS for Activators of p53 Stress Response Pathway screened against the NCATS CANVASS Library (AID 1347388); conditions: p53RE-bla HCT-116, beta-lactamase reporter, 16 h; series mostly up to 46.1 µM
Outline: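 p53RE-bla HCT-116 cells (4000/well) were plated 5 h at 37C, exposed to compounds for 16 h at 37C over an 11-point concentration series, then loaded with CCF4 for 2 h at room temperature; 460/530 nm emission ratio read.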

[7] = qHTS assay for small molecule disruptors of mitochondrial membrane potential screened against the NCATS CANVASS Library (AID 1347389); conditions: HepG2 mitochondrial membrane potential, m-MPI red/green ratio, 1.5 h; series mostly up to 46.1 µM
Outline: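 Red/green fluorescence ratio read-out: J-aggregates ex 540/em 590 nm, monomers ex 490/em 535 nm. HepG2, 1 hr compound treatment, then 30 min Mito-MPS dye at 37C. 11-pt qHTS concentration series.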

[8] = Secretion counterscreen for inhibitors of the SERCaMP assay screened against the NCATS CANVASS Library (AID 1347390); conditions: SH-SY5Y constitutive GLuc secretion, luminescence, 20 h; series mostly up to 76.6 µM
Outline: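 Counterscreen for secretory-pathway interference: after 4 h attachment, SH-SY5Y-GLuc cells were exposed 20 hours to compounds (final 0.001 - 77 uM), then coelenterazine added and GLuc luminescence recorded; Brefeldin A served as control.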

[9] = qHTS for activators of Nrf2/ARE signaling pathway screened against the NCATS CANVASS Library (AID 1347391); conditions: ARE-bla HepG2, beta-lactamase reporter, 16 h; series mostly up to 46.1 µM
Text: as §1, with “We collected pure natural products to circumvent deconvolution and structure elucidation due to time and resource limitations.” left out
Nrf2/ARE-screen assay protocol: 1. […] Fluorescence readout was obtained using the Envision plate reader (PerkinElmer) using a 405 nm excitation and 460 nm and 530 nm emission filters. […] Luminescence was measured using the ViewLux plate reader with clear emission filter and 2x binning, 1 sec exposure settings.

[10] = qHTS for activators of dead-cell proteases activity screened against the NCATS CANVASS Library (AID 1347392); conditions: HepG2 cytotoxicity, dead-cell protease luminescence, 5 h; series mostly up to 46.1 µM
Outline: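 Cytotoxicity in HepG2 cells was assessed by released protease cleaving AAF-aminoluciferin, with luminescence as signal. Exposure lasted 5 h at 37C across an 11-point series.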

Measured: outcome

NCCc1c[nH]c2ccc(O)cc12
inactive: all assays above

NCCc1c[nH]c2ccccc12
inactive: all assays above
